Measured values as given in PubChem BioAssay (Tox21).
Results filed as inconclusive are left out. Active and inactive are the calls of the source. Unless noted, calls follow the shape of the dose curve; as a rule, active = well fitted curve in the direction sought with a large enough effect in the repeat runs; inconclusive = weak or mixed curves; inactive = flat fitted curve, though single readings scatter.

Assays:
[1] = qHTS assay to test for compound auto fluorescence at 535 nm (green) in HEK293 cells (AID 720680)
[2] = qHTS assay to test for compound auto fluorescence at 460 nm (blue) in HEK293 cell free culture (AID 720681)
How it was run: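 Compounds were added to cell-free DMEM with 10% FBS and fluorescence read directly. The blue channel used 405 nm excitation and 460 nm emission, with triamterene as the reference fluorophore.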

[3] = qHTS assay to test for compound auto fluorescence at 535 nm (green) in HEK293 cell free culture (AID 720682)
How it was run: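 Using fluorescein as calibrant, autofluorescence was quantified at 485/535 nm in cell-free DMEM containing 10% FBS after pintool addition of compound or vehicle.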

[4] = qHTS assay to test for compound auto fluorescence at 590 nm (red) in HEK293 cell free culture (AID 720683)
How it was run: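 Cell-free wells of DMEM with 10% FBS received compound, and intrinsic fluorescence was read at excitation/emission 540/590 nm. Values expressed as equivalence to Rose Bengal sodium.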

[5] = qHTS assay to test for compound auto fluorescence at 590 nm (red) in HepG2 cell free culture (AID 720684)
How it was run: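 Auto fluorescence equivalency versus Rose Bengal sodium, red channel Ex/Em 540/590 nm; compounds in cell-free MEM/10% FBS; DMSO vehicle control.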

[6] = qHTS assay to test for compound auto fluorescence at 460 nm (blue) in HepG2 cell free culture (AID 720685)
How it was run: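 Cell-free plates of MEM plus 10% FBS received 23 nL compound or DMSO vehicle; blue-channel (405/460 nm) intensity scored against triamterene as reference fluorophore.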

[7] = qHTS assay to test for compound auto fluorescence at 460 nm (blue) in HepG2 cells (AID 720687)
How it was run: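 HepG2 cells in MEM with 10% FBS, attached overnight at 37 C, were exposed to compound or DMSO for 1 hr at 37 C, 5% CO2. Blue fluorescence was read at 405/460 nm, with triamterene as reference fluorophore.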

[8] = target: Glucocorticoid receptor (Homo sapiens) (UniProt P04150); assay: qHTS assay to identify small molecule agonists of the glucocorticoid receptor (GR) signaling pathway (AID 720691; active = well fitted activation curve with a large enough effect in the signal ratio in the repeat runs, not every such curve was filed as active; the % refers to the signal ratio)
Chain of Glucocorticoid receptor (Homo sapiens) (P04150 whole entry, looked up): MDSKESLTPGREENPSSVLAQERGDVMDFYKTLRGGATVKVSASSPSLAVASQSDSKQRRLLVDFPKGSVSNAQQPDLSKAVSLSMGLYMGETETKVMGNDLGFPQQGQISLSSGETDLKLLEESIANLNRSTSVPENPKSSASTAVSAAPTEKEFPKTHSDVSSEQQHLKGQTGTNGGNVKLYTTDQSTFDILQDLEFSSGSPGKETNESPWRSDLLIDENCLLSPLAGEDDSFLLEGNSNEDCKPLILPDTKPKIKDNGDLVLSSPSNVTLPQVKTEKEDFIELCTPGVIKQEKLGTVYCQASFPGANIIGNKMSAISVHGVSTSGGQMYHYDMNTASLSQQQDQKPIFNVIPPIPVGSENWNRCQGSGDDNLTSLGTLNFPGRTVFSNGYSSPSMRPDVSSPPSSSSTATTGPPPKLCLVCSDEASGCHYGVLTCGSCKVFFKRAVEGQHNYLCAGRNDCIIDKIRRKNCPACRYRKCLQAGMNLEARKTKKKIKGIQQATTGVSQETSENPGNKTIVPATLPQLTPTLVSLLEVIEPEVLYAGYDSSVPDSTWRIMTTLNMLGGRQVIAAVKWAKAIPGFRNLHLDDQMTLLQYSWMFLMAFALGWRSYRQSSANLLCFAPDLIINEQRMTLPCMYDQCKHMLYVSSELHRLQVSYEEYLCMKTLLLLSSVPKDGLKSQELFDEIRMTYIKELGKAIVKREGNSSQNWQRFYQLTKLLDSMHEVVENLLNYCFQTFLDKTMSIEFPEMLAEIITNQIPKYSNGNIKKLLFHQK
How it was run: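 Measures GR pathway activation through a GRE-beta-lactamase reporter stably integrated in HeLa cells, with 18 h compound treatment at 37 C and fluorescence detection using a FRET substrate.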

[9] = target: Glucocorticoid receptor (Homo sapiens) (UniProt P04150); assay: qHTS assay to identify small molecule antagonists of the glucocorticoid receptor (GR) signaling pathway (AID 720692; active = well fitted inhibition curve with a large enough effect in the signal ratio in the repeat runs, not every such curve was filed as active; the % refers to the signal ratio)
How it was run: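 Tox21 10K library screened in concentration-response for blockade of dexamethasone (5 nM final)-induced GRE-bla reporter activity in HeLa cells; 18 h treatment, fluorescence read.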

[10] = qHTS assay to test for compound auto fluorescence at 535 nm (green) in HepG2 cell free culture (AID 720686)
% is scaled to controls: 0 for no effect and ±100 for the full control effect.

CC1CCC(C(C)(C)S)C(=O)C1 (stereo unspecified)
inactive: outcome [1] | outcome [2] | outcome [3] | outcome [4] | outcome [5] | outcome [6] | outcome [7]

COc1cc([N+](=O)[O-])ccc1N
inactive: outcome [1] | outcome [2] | outcome [3] | outcome [4] | outcome [5] | outcome [6] | outcome [7] | Potency [8] | outcome [9]

Cc1nc([N+](=O)[O-])cn1-c1ccc([N+](=O)[O-])cc1
inactive: outcome [1] | outcome [2] | outcome [3] | outcome [4] | outcome [5] | outcome [6] | outcome [7] | Potency [8] | outcome [9]

Cc1ccc2c(c1)c1c3n2CCNC3CCC1 (stereo unspecified)
inactive: outcome [1] | outcome [2] | outcome [3] | outcome [4] | outcome [5] | outcome [6] | outcome [7] | Potency [8] | outcome [9]

CCCCCCCCCOCC1CO1 (stereo unspecified)
inactive: outcome [1] | outcome [2] | outcome [3] | outcome [4] | outcome [5] | outcome [6] | outcome [7] | Potency [8] | outcome [9]

CCC1Nc2cc(Cl)c(S(N)(=O)=O)cc2S(=O)(=O)N1 (stereo unspecified)
inactive: outcome [1] | outcome [2] | outcome [3] | outcome [4] | outcome [5] | outcome [10]

CC(C)(c1ccc(Oc2ccc3c(c2)C(=O)OC3=O)cc1)c1ccc(Oc2ccc3c(c2)C(=O)OC3=O)cc1
inactive: outcome [1] | outcome [2] | outcome [3] | outcome [4] | outcome [5] | outcome [6] | outcome [7] | Potency [8] | outcome [9]

CCCCOC(=O)C(=O)OCCCC
inactive: outcome [1] | outcome [2] | outcome [3] | outcome [4] | outcome [5] | outcome [6] | outcome [7] | Potency [8]

CC(C)(C)NCCO
inactive: outcome [1] | outcome [2] | outcome [3] | outcome [4] | outcome [5] | outcome [6] | outcome [7] | Potency [8] | outcome [9]

C/C=C(\C)C(=O)OCC/C=C\CC
inactive: outcome [1] | outcome [2] | outcome [3] | outcome [4] | outcome [5] | outcome [6] | outcome [7] | Potency [8] | outcome [9]

CCCC(C)CC (stereo unspecified)
inactive: outcome [1] | outcome [2] | outcome [3] | outcome [4] | outcome [5] | outcome [10] | outcome [7]

Cc1cccc(Nc2ccncc2S(=O)(=O)NC(=O)NC(C)C)c1
inactive: fluorescence, % of fluorescein [1] -0.12% [at 18.6 µM] | fluorescence, % of fluorescent control [2] -0.219% [at 18.6 µM] | activity change [3] -0.379% [at 18.6 µM] | fluorescence, % of fluorescent control [4] 0.257% [at 18.6 µM] | fluorescence, % of Rose Bengal [5] -0.0539% [at 18.6 µM] | Potency [8] | outcome [9]

Cc1ccccc1C
inactive: outcome [1] | outcome [2] | outcome [3] | outcome [4] | outcome [5] | outcome [10] | outcome [7] | Potency [8]

CCCCOC(=O)[C@@H](C)Oc1ccc(Oc2ccc(C(F)(F)F)cn2)cc1
inactive: outcome [1] | outcome [2] | outcome [3] | outcome [4] | outcome [5] | outcome [10] | outcome [7] | Potency [8]

CC1=NN(c2ccc(S(=O)(=O)O)cc2)C(=O)C1N=Nc1ccccc1 (stereo unspecified)
inactive: outcome [1] | outcome [2] | outcome [3] | outcome [4] | outcome [5] | outcome [10] | outcome [7] | Potency [8] | outcome [9]

CCOC(=O)C(C)(C)C
inactive: outcome [1] | outcome [2] | outcome [3] | outcome [4] | outcome [5] | outcome [10] | outcome [7]

CCCCCCCCCCCCCC(=O)OC
inactive: outcome [1] | outcome [2] | outcome [3] | outcome [4] | outcome [5] | outcome [10] | outcome [7] | Potency [8] | outcome [9]

O=C(c1ccc2c(c1)C(=O)OC2=O)c1ccc2c(c1)C(=O)OC2=O
inactive: outcome [1] | outcome [2] | outcome [3] | outcome [4] | outcome [5] | outcome [10] | outcome [7] | Potency [8] | outcome [9]

O=[Si]=O
inactive: outcome [1] | outcome [2] | outcome [3] | outcome [4] | outcome [5] | outcome [10] | outcome [7] | Potency [8] | outcome [9]

CCCCCCCCC(=O)OCC
inactive: outcome [1] | outcome [2] | outcome [3] | outcome [4] | outcome [5] | outcome [10] | outcome [7] | Potency [8] | outcome [9]

C[CH2][Ge]([Cl])([CH2]C)[CH2]C
inactive: outcome [1] | outcome [2] | outcome [3] | outcome [4] | outcome [5] | outcome [10] | outcome [7]

CCCCCCCC[Si](OCC)(OCC)OCC
inactive: outcome [1] | outcome [2] | outcome [3] | outcome [4] | outcome [5] | outcome [10] | outcome [7] | Potency [8] | outcome [9]

O=C1OC(=O)c2cc(Oc3ccc4c(c3)C(=O)OC4=O)ccc21
inactive: outcome [1] | outcome [2] | outcome [3] | outcome [4] | outcome [5] | outcome [7]

CN[C@@H]1[C@@H](O)[C@@H](O[C@@H]2[C@H](O)[C@H](O[C@H]3OC(CN)=CC[C@H]3N)[C@@H](N)C[C@H]2N)OCC1(C)O (stereo partly specified)
inactive: outcome [1] | outcome [2] | outcome [3] | outcome [4] | outcome [5] | outcome [10] | outcome [7] | Potency [8] | outcome [9]

COC(OC)C(C)c1ccccc1 (stereo unspecified)
inactive: outcome [1] | outcome [2] | outcome [3] | outcome [4] | outcome [5] | outcome [10] | outcome [7] | Potency [8] | outcome [9]

CN[C@@H]1[C@H](O)[C@H](NC)[C@H]2O[C@@]3(O)C(=O)C[C@@H](C)O[C@H]3O[C@@H]2[C@H]1O
inactive: fluorescence, % of fluorescein [1] 0.0714% [at 18.6 µM] | fluorescence, % of fluorescent control [2] 0.0087% [at 18.6 µM] | activity change [3] 0.0093% [at 18.6 µM] | fluorescence, % of fluorescent control [4] 0.386% [at 18.6 µM] | fluorescence, % of Rose Bengal [5] 0.555% [at 18.6 µM] | fluorescence, % of fluorescein control [10] 0.0131% [at 18.6 µM] | fluorescence, % of fluorescent control [7] 0.0309% [at 18.6 µM] | Potency [8] | outcome [9]

N#CCCOCCOCCC#N
inactive: outcome [1] | outcome [2] | outcome [3] | outcome [4] | outcome [5] | outcome [10] | outcome [7] | Potency [8] | outcome [9]

CCN1CN(CC)CN(CC)C1
inactive: outcome [1] | outcome [2] | outcome [3] | outcome [4] | outcome [5] | outcome [10] | outcome [7] | Potency [8] | outcome [9]

O=C1c2ccccc2-c2ccccc21
inactive: outcome [1] | outcome [2] | outcome [3] | outcome [4] | outcome [5] | outcome [10] | outcome [7] | Potency [8] | outcome [9]

O=C(Oc1ccccc1C(=O)O)c1ccccc1O
inactive: outcome [1] | outcome [2] | outcome [3] | outcome [4] | outcome [5] | outcome [10] | outcome [7]

Cc1cccc(C(=O)O)c1[N+](=O)[O-]
inactive: outcome [1] | outcome [2] | outcome [3] | outcome [4] | outcome [5] | outcome [10] | outcome [7]

OC(CCN1CCCCC1)(c1ccccc1)c1ccccc1
inactive: outcome [1] | outcome [2] | outcome [3] | outcome [4] | outcome [5] | outcome [7]

C=CCCCCCCCCCCC
inactive: fluorescence, % of fluorescein [1] 0.0165% [at 3.72 µM] | fluorescence, % of fluorescent control [2] -0.158% [at 3.72 µM] | activity change [3] 0.0052% [at 3.72 µM] | fluorescence, % of fluorescent control [4] -0.0144% [at 3.72 µM] | fluorescence, % of Rose Bengal [5] 0.0242% [at 3.72 µM] | fluorescence, % of fluorescein control [10] 0.0296% [at 3.72 µM] | fluorescence, % of fluorescent control [7] -0.017% [at 3.72 µM] | activation [8] -0.645% [at 6.9 µM] | activity change, negative = inhibition [9] -6.37% [at 7.04 µM]

CCCCC(C)C(=O)O (stereo unspecified)
inactive: outcome [1] | outcome [2] | outcome [3] | outcome [4] | outcome [5] | outcome [10] | outcome [7]

Nc1ccc(S(=O)(=O)Nc2ccccn2)cc1
inactive: fluorescence, % of fluorescein [1] 0.0233% [at 18.6 µM] | fluorescence, % of fluorescent control [2] -0.0806% [at 18.6 µM] | activity change [3] 0.0547% [at 18.6 µM] | fluorescence, % of fluorescent control [4] 0.101% [at 18.6 µM] | fluorescence, % of Rose Bengal [5] 0.012% [at 18.6 µM] | fluorescence, % of fluorescein control [10] -0.0379% [at 18.6 µM] | fluorescence, % of fluorescent control [7] 0.149% [at 18.6 µM] | Potency [8] | outcome [9]

CC(=O)c1ccc2c(c1)CCCC2
inactive: outcome [1] | outcome [2] | outcome [3] | outcome [4] | outcome [5] | outcome [10] | outcome [7] | Potency [8] | outcome [9]

CC(=O)OC(C)(C)Cc1ccccc1
inactive: outcome [1] | outcome [2] | outcome [3] | outcome [4] | outcome [5] | outcome [10] | outcome [7]

CNC(=O)NC
inactive: outcome [1] | outcome [2] | outcome [3] | outcome [4] | outcome [5] | outcome [10] | outcome [7] | Potency [8]

CO/N=C(/C(=O)N[C@@H]1C(=O)N2C(C(=O)O)=C(Cn3nnc(C)n3)CS[C@H]12)c1csc(N)n1
inactive: outcome [1] | outcome [2] | outcome [3] | outcome [4] | outcome [5] | outcome [7] | Potency [8] | outcome [9]

O=C(O)C(=O)Nc1cccc(-c2nn[nH]n2)c1
inactive: outcome [1] | outcome [2] | outcome [3] | outcome [4] | outcome [5] | outcome [10] | outcome [7] | Potency [8] | outcome [9]

O=CN1CCOCC1
inactive: outcome [1] | outcome [2] | outcome [3] | outcome [4] | outcome [5] | outcome [10] | outcome [7]

CCCCCC1CCCC(=O)O1 (stereo unspecified)
inactive: outcome [1] | outcome [2] | outcome [3] | outcome [4] | outcome [5] | outcome [7] | Potency [8] | outcome [9]

CCC(C)(C)C1CCC(=O)CC1
inactive: outcome [1] | outcome [2] | outcome [3] | outcome [4] | outcome [5] | outcome [7]

CCOC(=O)CCc1ccccc1
inactive: outcome [1] | outcome [2] | outcome [3] | outcome [4] | outcome [5] | outcome [10] | outcome [7]

OCCCCCCCl
inactive: outcome [1] | outcome [2] | outcome [3] | outcome [4] | outcome [5] | outcome [10] | Potency [8] | outcome [9]

O=c1cc(O)c(Cl)c[nH]1
inactive: outcome [1] | outcome [2] | outcome [3] | outcome [4] | outcome [5] | outcome [10] | outcome [7]
